# In paper PMC5540273 (PLoS ONE, 2017):
# Tested on: VRK2
# Conditions: concentration: 1 μM, replicates: in singlicate; n = 1
# 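Note: KINOMEscan kinase panel screen.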
row,SMILES,%Inh [%]
1,COc1ccc(NC(=O)c2ccoc2)cc1-c1ccc(C(=O)NCC2CC2)cc1 [GW810437],0
2,O=C(Nc1n[nH]c2nc(-c3ccccc3O)ccc12)C1CC1 [SB-711880],0
3,CNc1nccc(-c2ccc3c(N)n[nH]c3c2)n1 [GSK2206003],18
4,c1ccc(Oc2ccc(Nc3ccnc4cc(-c5ccc(CN6CCCCC6)o5)ccc34)cc2)nc1 [GW567143],14
5,Cc1ccc(NC(=O)c2ccc(Cl)c(Cl)c2)cc1-c1ccc(C(=O)Nc2ccncc2)cc1 [GSK1398460],0
6,CC(C)(C)c1ccc(C(=O)Nc2cn3cc(-n4ccnc4)ccc3n2)cc1,0
7,Cl.Cl.NCC(NC(=O)c1cc(-c2cccnc2)c(-c2ccnc3[nH]ccc23)s1)c1ccccc1 (centres unmarked) [GSK1323434],15
8,Cc1ccc(Nc2ccnc(Nc3ccc(C)c(F)c3)n2)cc1O.Cl [GW582868],48
9,O=C(Nc1n[nH]c2nc(-c3cccc(O)c3)ccc12)C1CC1 [SB-711805],0
10,COc1cccc(NC(=O)NCCNc2ccnc(Nc3ccc(F)cc3)n2)c1 [GSK1379879],0
11,Cc1cc(-c2c(-c3ccc(F)cc3)ncn2CCCN2CCOCC2)nc(N)n1 [SB-222517],0
12,COc1ccc(C)c(Nc2ccnc(Nc3ccc(-c4cnc[nH]4)cc3)n2)c1.Cl [GW784041],0
13,CN(C)CCNS(=O)(=O)c1ccc(-c2ccnc3[nH]ccc23)cc1 [GSK977620],0
14,COc1cccc(CC(=O)N2CCc3cc(-c4cn(C)c5ncnc(N)c45)ccc32)c1 [GSK2608899],0
